Screens: PubChem BioAssay, several laboratories
Compounds with a hit are over-represented: about 1.1% of the library has one in this group of screens.
CCHFV vOTU inh: CCHFV vOTU protease inhibitors, primary screen, biochemical, Pep-AMC substrate, fluorescence. AID 651958, 2012. 370,000 compounds, 0.55% hits. inhibition, % at 11.5 µM; in the data active means inhibition above about 30%; further: 0% = vehicle wells with enzyme and 100% = no enzyme wells
Yp Topo-I inh: Yersinia pestis topoisomerase I inhibitors, primary screen, biochemical, cleavage product accumulation, plate reader, single point. 360,000 compounds, 0.064% hits. Y. pestis Topo-I cleavage product accumulation. activity, % at 10 µM. DNA topoisomerase I (Yersinia pestis CO92); in the data active means activity above about 50%, passing the limit was not always enough
PrPC TRFRET: inhibitors of human cell surface prion protein PrPC, primary screen, cell-based, TR-FRET; inhibition, % at 13.8 µM; Major prion protein (Homo sapiens), P04156; 370,000 compounds, 0.43% hits; TR-FRET read-out; in the data active means inhibition above about 24%; further: 0% = median of the test wells and 100% = reference compound wells
Vc quorum ag: inducers of Vibrio cholerae quorum light production without autoinducers, primary screen, BH1578 luxS cqsA deficient, single point; V. cholerae BH1578 lux reporter, luminescence, 6 h; activation, % at 18.7 µM; 350,000 compounds, 0.16% hits; in the data active means activation mostly above about 9.7%, no sharp cut-off
PrPC TRFRET cf: confirmation of inhibitors of cell surface human prion protein, confirmation, cell-based, TR-FRET; shares compounds with PrPC TRFRET; cell surface PrPC level; inhibition, % at 13.8 µM; 1,500 compounds, 65% hits; in the data active means inhibition above about 25%
LD9 tox: cytotoxicity in LD9 cells, cytotoxicity control for cell surface PrPc inhibitor project, cell-based, luminescence, high throughput. shares compounds with PrPC TRFRET. luminescence viability. inhibition, % at 13.8 µM. 1,500 compounds, 29% hits. AID 743201, 2013; in the data active means inhibition above about 9.5%
* = called active by the depositor.

For Cc1ccc2c(c1)C(O)(CC(=O)c1ccc3c(c1)OCO3)C(=O)N2 (stereo not drawn) the results were CCHFV vOTU inh 0, Yp Topo-I inh 3, PrPC TRFRET 3 and Vc quorum ag -1.
Screening Cc1onc(-c2ccccc2Cl)c1C(=O)Nc1nnc(-c2ccc(Br)cc2)s1 returned CCHFV vOTU inh -9, Yp Topo-I inh 0, PrPC TRFRET 26*, Vc quorum ag 0, PrPC TRFRET cf 41* and LD9 tox -5.
For CC(C)c1nc(SCC(=O)Nc2nc3c(s2)CCCC3)c2ccccc2n1 the results were CCHFV vOTU inh 9, Yp Topo-I inh 1, PrPC TRFRET 60*, Vc quorum ag -9, PrPC TRFRET cf 75* and LD9 tox -1.
C[C@H]1CN(c2ccc(Br)cc2)C(=O)[C@@H]1CC(=O)Nc1ccccc1 was read as CCHFV vOTU inh 3, Yp Topo-I inh 10, PrPC TRFRET 14 and Vc quorum ag 0.
CC(C)CCNC(=O)C(c1ccc(O)cc1)N(Cc1cccs1)C(=O)C1COc2ccccc2O1 (stereo not drawn) was read as CCHFV vOTU inh 5, Yp Topo-I inh -2, PrPC TRFRET 25*, Vc quorum ag 0, PrPC TRFRET cf 10 and LD9 tox 3.
`Cc1ccc2nc(SCC(=O)N3CCCC3)nc(=O)n2c1` gave CCHFV vOTU inh -2, Yp Topo-I inh 4, PrPC TRFRET 3 and Vc quorum ag -1.
`CCC(C)NC(=O)C(NS(=O)(=O)c1ccc2c(c1)c(=O)n(C)c(=O)n2C)c1ccccc1` (stereo not drawn) gave CCHFV vOTU inh 3, Yp Topo-I inh 3, PrPC TRFRET 42*, Vc quorum ag 0, PrPC TRFRET cf 8 and LD9 tox -1.
CCC(CO)Oc1cc(NCc2ccccc2)c2ncn(C(C)C)c2c1 (stereo not drawn) was read as CCHFV vOTU inh 10, Yp Topo-I inh 11, PrPC TRFRET 2 and Vc quorum ag inactive.
Screening Cc1ccc(CCN2CC(C(=O)NC(C)C)CC2=O)cc1 (stereo not drawn) returned CCHFV vOTU inh -3, Yp Topo-I inh 2, PrPC TRFRET 10 and Vc quorum ag inactive.
Screening Brc1ccc2ncnc(NCc3ccccc3)c2c1 returned CCHFV vOTU inh 9, Yp Topo-I inh 1, PrPC TRFRET 48*, Vc quorum ag -1, PrPC TRFRET cf 50* and LD9 tox 12*.
O=C(CSc1nncc2ccccc12)Nc1ccc(F)cc1 was read as CCHFV vOTU inh 6, Yp Topo-I inh -5, PrPC TRFRET 37*, Vc quorum ag 0, PrPC TRFRET cf 48* and LD9 tox -5.
For Cc1c(Br)c(=O)oc2cc(OCC(=O)N3C[C@H]4C[C@@H](C3)c3cccc(=O)n3C4)ccc12 the results were CCHFV vOTU inh -20, Yp Topo-I inh 4, PrPC TRFRET 38*, Vc quorum ag 0, PrPC TRFRET cf 55* and LD9 tox -3.
`O=C(Cn1nc(Cl)nc1Cl)c1ccc2c(c1)OCCO2` gave CCHFV vOTU inh 0, Yp Topo-I inh -6, PrPC TRFRET 1 and Vc quorum ag -3.
For CC(=O)NC(c1cccc([N+](=O)[O-])c1)c1ccc2cccnc2c1O (stereo not drawn) the results were CCHFV vOTU inh 1, Yp Topo-I inh -3, PrPC TRFRET 40*, Vc quorum ag -2, PrPC TRFRET cf 37* and LD9 tox 38*.
Screening CCC(Sc1nc2ncccc2[nH]1)C(=O)NC1CCCC1 (stereo not drawn) returned CCHFV vOTU inh 3, Yp Topo-I inh -2, PrPC TRFRET -8 and Vc quorum ag 0.
For COc1ccc(CCNC(=O)C2CC(=O)N(c3ccc(C(C)(C)C)cc3)C2)cc1OC (stereo not drawn) the results were CCHFV vOTU inh -6, Yp Topo-I inh 1, PrPC TRFRET -2 and Vc quorum ag inactive.
CCC(=O)N1CCN(c2ccc(NC(=O)c3ccc([N+](=O)[O-])o3)cc2Cl)CC1 was read as CCHFV vOTU inh 2, Yp Topo-I inh -3, PrPC TRFRET 38*, Vc quorum ag -1, PrPC TRFRET cf 21 and LD9 tox 97*.
`N#Cc1c(SC(C(=O)O)c2ccccc2)nc2c(c1-c1cccs1)CCCC2` (stereo not drawn) gave CCHFV vOTU inh 23, Yp Topo-I inh 11, PrPC TRFRET 52*, Vc quorum ag inactive, PrPC TRFRET cf 52* and LD9 tox -9.
CC(C)NC(=O)N(C)C[C@H]1Oc2ccc(NS(=O)(=O)c3cn(C)cn3)cc2C(=O)N([C@H](C)CO)C[C@@H]1C was read as CCHFV vOTU inh 10, Yp Topo-I inh 2, PrPC TRFRET -7 and Vc quorum ag 0.
For CCOC(=O)c1c(C)[nH]c(C(=O)OCC(=O)Nc2sccc2C(N)=O)c1C the results were CCHFV vOTU inh -9, Yp Topo-I inh 2, PrPC TRFRET 33*, Vc quorum ag -2, PrPC TRFRET cf 18 and LD9 tox 44*.
Screening Cc1nc(Nc2ncc(C(=O)Nc3c(C)cccc3Cl)s2)cc(N2CCN(CCO)CC2)n1 returned CCHFV vOTU inh 1, PrPC TRFRET 25*, PrPC TRFRET cf 19 and LD9 tox 1.
CCOC(=O)CSc1nc(-c2ccccc2)nc2ccc(F)cc12 was read as CCHFV vOTU inh 2, Yp Topo-I inh 7, PrPC TRFRET 26*, Vc quorum ag 0, PrPC TRFRET cf 105* and LD9 tox 5.
`CCOC(=O)C(C)Sc1nc2c(c(-c3cccs3)c1C#N)CCC2` (stereo not drawn) gave CCHFV vOTU inh 11, Yp Topo-I inh 37, PrPC TRFRET 65*, Vc quorum ag 0, PrPC TRFRET cf 76* and LD9 tox -4.
CS/C(N)=N/N=C/c1cc(Br)cc(Br)c1O was read as CCHFV vOTU inh 21, Yp Topo-I inh 7, PrPC TRFRET -2 and Vc quorum ag 0.
Screening Cc1[nH]n(-c2ccccc2)c(=O)c1/C=N/NC(=O)C(C)C returned CCHFV vOTU inh 5, Yp Topo-I inh -3, PrPC TRFRET 29*, Vc quorum ag inactive, PrPC TRFRET cf 43* and LD9 tox 5.
Screening CCc1ccccc1N(C)S(=O)(=O)c1ccc2[nH]cc(C(=O)N3CCc4ccccc43)c(=O)c2c1 returned CCHFV vOTU inh 9, Yp Topo-I inh 6, PrPC TRFRET 100*, Vc quorum ag 0, PrPC TRFRET cf 4 and LD9 tox -5.
For Nc1nc(F)nc2c1ncn2[C@@H]1O[C@H](CO)[C@@H](O)[C@H]1O the results were CCHFV vOTU inh 12, Yp Topo-I inh 4, PrPC TRFRET 45*, Vc quorum ag -3, PrPC TRFRET cf 44* and LD9 tox 54*.
CCc1nc(C(N)=O)c2[nH]c(=O)n(-c3ccccc3F)c2n1 was read as CCHFV vOTU inh -46, Yp Topo-I inh 5, PrPC TRFRET -1 and Vc quorum ag -5.
